Results taken from paper PMC4336329 (PLoS ONE, 2015).
The whole screen tested about 310,000 compounds, of which about 14,000 (4.5%) showed an effect of 50% or more. Effects have a minus sign here. This excerpt belongs to a sample that is enriched for strong results.

The molecules below were run against human ether-à-go-go-related gene (hERG) potassium channel (human, UniProt Q12809) (assay: primary screen, population patch clamp on CHO cells stably expressing hERG; higher = less effect of the substance).
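Note: peak tail current of the secondary pulse compared with the same well before compound.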

Sequence of human ether-à-go-go-related gene (hERG) potassium channel (Q12809 whole entry, looked up): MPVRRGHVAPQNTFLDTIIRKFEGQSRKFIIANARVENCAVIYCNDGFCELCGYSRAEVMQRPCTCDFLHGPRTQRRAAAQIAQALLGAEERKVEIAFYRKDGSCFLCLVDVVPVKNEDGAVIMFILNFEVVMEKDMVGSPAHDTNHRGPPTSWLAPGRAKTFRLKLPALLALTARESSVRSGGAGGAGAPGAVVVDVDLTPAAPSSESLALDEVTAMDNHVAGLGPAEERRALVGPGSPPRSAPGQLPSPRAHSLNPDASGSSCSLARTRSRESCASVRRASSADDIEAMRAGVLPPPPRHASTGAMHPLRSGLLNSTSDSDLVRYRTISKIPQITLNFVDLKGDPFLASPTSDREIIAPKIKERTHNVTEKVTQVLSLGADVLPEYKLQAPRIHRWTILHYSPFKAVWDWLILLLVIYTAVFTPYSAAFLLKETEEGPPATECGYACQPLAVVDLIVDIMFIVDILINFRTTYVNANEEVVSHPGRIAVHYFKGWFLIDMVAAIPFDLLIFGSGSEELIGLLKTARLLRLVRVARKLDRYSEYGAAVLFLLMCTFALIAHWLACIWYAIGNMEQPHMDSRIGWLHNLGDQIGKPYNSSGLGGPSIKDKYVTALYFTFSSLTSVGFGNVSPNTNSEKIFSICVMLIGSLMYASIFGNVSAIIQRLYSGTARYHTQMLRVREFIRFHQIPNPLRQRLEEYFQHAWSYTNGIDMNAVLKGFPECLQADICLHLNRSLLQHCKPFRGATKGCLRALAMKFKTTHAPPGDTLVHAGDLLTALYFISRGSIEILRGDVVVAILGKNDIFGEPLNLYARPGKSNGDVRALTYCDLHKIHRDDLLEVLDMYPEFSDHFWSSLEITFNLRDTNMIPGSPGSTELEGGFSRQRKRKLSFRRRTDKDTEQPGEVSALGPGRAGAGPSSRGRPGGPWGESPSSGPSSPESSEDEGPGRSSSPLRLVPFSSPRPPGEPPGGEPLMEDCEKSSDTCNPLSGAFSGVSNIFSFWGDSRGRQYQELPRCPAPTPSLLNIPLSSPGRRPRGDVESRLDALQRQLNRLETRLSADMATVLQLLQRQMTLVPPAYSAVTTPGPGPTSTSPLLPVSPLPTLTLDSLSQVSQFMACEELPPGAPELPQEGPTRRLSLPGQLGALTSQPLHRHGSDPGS

Compared with `Cc1cc(NS(=O)(=O)c2ccc(NC(=O)CSc3nnc(-c4ccco4)n3C)cc2)nc(C)n1`, `COc1ccccc1-c1nnc(SCC(=O)NCc2ccco2)n1N` is higher in “hERG current change (%, negative = inhibition) at 10uM” value: 5.75% for the first, 17.2% for the second.

First: CCCCn1c(N)c(N(CC(C)C)C(=O)C2CC(=O)N(CCc3ccccc3)C2)c(=O)[nH]c1=O (centres unmarked)
Second: CCC(C)c1ccccc1N1CC(C(=O)NCCC2=CCCCC2)CC1=O (centres unmarked)
The “hERG current change (%, negative = inhibition) at 10uM” value of the first is lower: 7.09% for the first, 8.97% for the second.

First: Cc1ccc(Oc2nn[nH]n2)cc1
Second: Cc1ccc(NC(=O)C(=S)NCc2ccco2)cc1
The “hERG current change (%, negative = inhibition) at 10uM” value of the first is lower: 0.395% for the first, 7.1% for the second.

First: C=C1[C@@H](OC(C)=O)[C@]23C[C@@H]1[C@@H](OC(C)=O)CC2[C@]12C4C[C@H]3[C@H]1N(CC)C[C@]4(C)CC[C@@H]2O (some centres unmarked)
Second: Cc1ccc2c(c1)C1CN(C)CCC1N2C(=O)c1cccc(S(=O)(=O)N2CC(C)CC(C)C2)c1.Cl (centres unmarked)
The “hERG current change (%, negative = inhibition) at 10uM” value of the first is higher: -40.6% for the first, -44.8% for the second.

Compared with `O=C(NCc1n[nH]c(=S)n1-c1ccc(Cl)c(Cl)c1)c1ccc(S(=O)(=O)N2CCOCC2)cc1`, `CCCN(CC(=O)Nc1ccccc1C)C(=O)c1ccc(C)c(S(=O)(=O)N2CCCCC2)c1` is lower in “hERG current change (%, negative = inhibition) at 10uM” value: 14.5% for the first, -11.3% for the second.

Compared with `N#Cc1ccccc1OCc1nnc(-c2ccccc2Br)o1`, `CN(CCCOc1ccccc1Br)Cc1ccccc1` is lower in “hERG current change (%, negative = inhibition) at 10uM” value: 14.1% for the first, -22.1% for the second.

First: O=C(NCc1cccnc1)c1ccccc1NS(=O)(=O)c1ccc(F)cc1F
Second: Cc1ccc2c(c1)C1CN(C)CCC1N2C(=O)c1ccccc1NS(=O)(=O)c1cccc(C(F)(F)F)c1.Cl (centres unmarked)
The “hERG current change (%, negative = inhibition) at 10uM” value of the first is higher: 9.6% for the first, -48.5% for the second.

First: Cn1c(SCCOc2ccccc2Cl)nnc1-c1cccs1
Second: O=c1cc(CSc2ccc(Cl)cc2)nc(-c2ccccc2)[nH]1
The “hERG current change (%, negative = inhibition) at 10uM” value of the first is higher: -35% for the first, -59.7% for the second.

Going from `Cc1ccc2c(c1)C1CN(C)CCC1N2C(=O)/C(C#N)=C/c1ccc2c(c1)OCO2` (centres unmarked) to `Cc1ccc2c(c1)C1CN(C)CCC1N2C(=O)/C=C/c1ccc2c(c1)OCO2` (centres unmarked), the “hERG current change (%, negative = inhibition) at 10uM” value falls from -21.2% to -62.6%.

Going from `Cc1ccc2c(c1)[C@@H]1CN(C)CC[C@@H]1N2C(=O)Nc1cccc(C(F)(F)F)c1` to `Cc1ccc2c(c1)C1CN(C)CCC1N2C(=O)Nc1cccc(C(F)(F)F)c1` (centres unmarked), the “hERG current change (%, negative = inhibition) at 10uM” value falls from -38.5% to -52.4%.

Compared with `Cc1ccc2c(c1)C1CN(C)CCC1N2C(=O)Cc1cccs1.Cl` (centres unmarked), `Cc1ccc2c(c1)C1CN(C)CCC1N2C(=O)c1cccnc1Cl.Cl` (centres unmarked) is higher in “hERG current change (%, negative = inhibition) at 10uM” value: -46.9% for the first, 1.59% for the second.

Compared with `Cc1ccc2c(c1)C1CN(C)CCC1N2C(=O)Nc1cccc(Cl)c1` (centres unmarked), `Cc1cccc(-n2ncc3c(N4CC(C)CC(C)C4)ncnc32)c1` (centres unmarked) is higher in “hERG current change (%, negative = inhibition) at 10uM” value: -51.1% for the first, 8% for the second.

First: CCOC(=O)/C(C#N)=C/c1cccc(C)c1
Second: CCOC(=O)c1c(NCC2CCCO2)c2ccccc2[nH]c1=O (centres unmarked)
The “hERG current change (%, negative = inhibition) at 10uM” value of the first is higher: 12.6% for the first, 0.695% for the second.

Going from `CN(Cc1ccccc1)C(=O)COC(=O)c1ccccc1Nc1ccccc1` to `CN(CCCOc1ccccc1F)Cc1ccccc1.O=C(O)C(=O)O`, the “hERG current change (%, negative = inhibition) at 10uM” value falls from 13% to -57.3%.

Compared with `NC(=O)COC(=O)c1c2c(nc3ccccc13)CCC2`, `NC(=O)COC(=O)c1c2c(nc3ccccc13)CCCC2` is lower in “hERG current change (%, negative = inhibition) at 10uM” value: 9.85% for the first, -53.3% for the second.

Compared with `NC(=O)COC(=O)c1c2c(nc3ccccc13)CCCCC2`, `CN(C)CCCCOc1ccccc1F.O=C(O)C(=O)O` is higher in “hERG current change (%, negative = inhibition) at 10uM” value: -23.2% for the first, 14.4% for the second.

First: COc1ccc(/C=C/C2=NC(=C\N(C)C)/C(=O)O2)cc1
Second: COc1ccc(OCCCCN(C)Cc2ccccc2)cc1.O=C(O)C(=O)O
The “hERG current change (%, negative = inhibition) at 10uM” value of the first is higher: -37.6% for the first, -45.7% for the second.

Going from `CN(CCCCOc1ccc(F)cc1)Cc1ccccc1.O=C(O)C(=O)O` to `CN(CCOc1ccc(F)cc1)Cc1ccccc1.O=C(O)C(=O)O`, the “hERG current change (%, negative = inhibition) at 10uM” value rises from -54.7% to -23.3%.

First: CN(CCCCCCCCC(=O)/C=N/O)Cc1ccccc1.Cl
Second: CN(C)CCCCCCCCCCC(=O)/C=N/O.Cl
The “hERG current change (%, negative = inhibition) at 10uM” value of the first is lower: -58.4% for the first, -9.03% for the second.

Going from `CN(C)CCCN(CCCNC(=O)/C=N/O)Cc1ccccc1` to `CCCCNc1nc(-c2ccccc2)nc(-n2ccnc2)n1`, the “hERG current change (%, negative = inhibition) at 10uM” value rises from 1.31% to 12.2%.

First: CCc1ccccc1NC(=O)CCS(=O)(=O)c1ccc(OC)cc1
Second: O=c1cc(CSc2ccc(Cl)cc2)nc(-c2ccncc2)[nH]1
The “hERG current change (%, negative = inhibition) at 10uM” value of the first is higher: 7.48% for the first, 1.72% for the second.

Going from `Cc1ccc(Cl)cc1NC(=O)CC1NC2CCCCC2NC1=O` (centres unmarked) to `COC(=O)c1ccc(OC)c(-c2c(OC)cc(OC)cc2OC)c1`, the “hERG current change (%, negative = inhibition) at 10uM” value falls from 17.6% to -1.49%.
